A selection: hits, their analogues and other compounds. The true share with any hit is near 5.7%.
ssDAF-12 act: S. stercoralis DAF-12 activation, primary screen; HEK293 ssDAF-12/GRIP1 lit1-tk-luc reporter, luminescence; % of 3 µM dafachronic acid response; 370,000 compounds, 1% hits; AID 652126; activation, % at 6.8 µM;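 active = activation above the mean over all tested compounds plus 3 SD, cut at about 0.9% in these data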;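 also: 0% = DMSO-only wells and 100% = 3 µM delta7-dafachronic acid wells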
AHR activator: human AHR activation; P35869; AHR-responsive luciferase reporter cells, luminescence; activation, % at 5 µM; 320,000 compounds, 2.5% hits; in the data active = activation above about 47%;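 also: 0% = vehicle wells and 100% = reference agonist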
hcDAF-12 act: H. contortus DAF-12 activation, primary screen; HEK293 hcDAF-12 lit1-tk-luc reporter, luminescence; 0% DMSO, 100% Δ7-dafachronic acid; activation, % at 6.8 µM; 370,000 compounds, 1.4% hits;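 active = activation above the mean of all tested compounds plus 3 SD, cut at about 5.5% in these data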;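 also: 100% = response to 3 µM Δ7-dafachronic acid high control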
DAX1 inh-1: inhibitors of human orphan nuclear receptor DAX1 (NR0B1); P51843; HEK293 Gal4-DAX1 luciferase reporter, luminescence; inhibition, % at 6.75 µM; 340,000 compounds, 0.99% hits; AID 504766;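 active = inhibition above the mean over all tested compounds plus 3 SD, cut at about 4.2% in these data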;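 also: 0% = DAX1-transfected cells with DMSO and 100% = empty-vector control cells with DMSO; inhibition shows as a rise in luminescence from relieved DAX1 repression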
Target sequence (P51843 207-470 limits assumed): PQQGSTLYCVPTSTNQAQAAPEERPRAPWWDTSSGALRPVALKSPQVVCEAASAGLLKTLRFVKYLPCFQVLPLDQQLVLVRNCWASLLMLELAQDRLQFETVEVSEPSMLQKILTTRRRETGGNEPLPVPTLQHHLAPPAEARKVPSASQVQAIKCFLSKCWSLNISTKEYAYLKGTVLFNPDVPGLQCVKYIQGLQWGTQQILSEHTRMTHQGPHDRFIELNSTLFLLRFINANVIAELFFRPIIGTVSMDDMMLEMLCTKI
DAX1 inh-2: inhibitors of DAX1 repression of SF-1 activated StAR promoter; HEK293T StAR-luciferase reporter, SF-1/DAX-1 repression relief; inhibition, % at 6.8 µM; 370,000 compounds, 1.1% hits; AID 652010;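 active = inhibition above the mean over all tested compounds plus 3 SD, cut at about 3.6% in these data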;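 also: 0% = DAX-1 cells with DMSO and 100% = cells lacking DAX-1 with DMSO; higher inhibition means more luminescence from relief of DAX-1 repression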
hgDAF12 agonist: hgDAF-12 agonism, primary luciferase screen; HEK293 GAL4-hgDAF12 UAS-luciferase reporter, agonist luminescence; normalized to butyrate control; activation, % at 6.8 µM; 370,000 compounds, 1.8% hits;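 active = activation above a cutoff set at the mean of all screened compounds plus 3 SD, cut at about 10% in these data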;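 also: 0% = DMSO wells and 100% = sodium butyrate wells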
Numbers without * were called inactive; x = no result given.

SMILES | ssDAF-12 act | AHR activator | hcDAF-12 act | DAX1 inh-1 | DAX1 inh-2 | hgDAF12 agonist
Fc1c(F)c(F)c(CSc2nc3ccccc3[nH]2)c(F)c1F | -1 | -3 | -2 | -1 | 0 | 2
N#Cc1cnc2cc(-c3ccccc3)nn2c1N | -1 | 32 | 3 | x | 0 | 4
OC(c1ccco1)c1nc(-c2cccs2)cs1 (stereo not drawn) | 1.4* | x | 5.8* | x | 1 | 5
Cc1cccc(C)c1NC(=O)C(c1ccncc1)n1c(=O)c(-c2ccco2)nc2ccccc21 (stereo not drawn) | 2.1* | x | 5 | x | 2 | 5
CCC(=O)N1C(C(=O)N2CCCC2)CSC1c1ccc(OC)cc1 (stereo not drawn) | -1 | 0 | -1 | 4.3* | 0 | 1
Cc1cccc(C(=O)OCC(=O)N2CCc3ccccc3C2)c1O | 0 | 1 | 1 | 0 | 0 | 2
Cc1oc(-c2cccc(Cl)c2)nc1CN(C)C1CCOC1 (stereo not drawn) | -1 | 10 | 0 | 1 | -1 | -2
O=C(CCCOc1ccc(Cl)cc1Cl)N1CCN(c2ccccn2)CC1 | -1 | 44 | -1 | 0 | -1 | 1
O=C(Nc1cccc(C(F)(F)F)c1)Oc1ccc(Cl)c2cccnc12 | -1 | 49* | -1 | 0 | 0 | 0
NC(=S)N/N=C/c1c[nH]c2ccccc12 | 1.8* | 11 | 5 | -1 | 0 | 1
C=CCC1(CC=C)CCCN1C(=O)C1CCC(=O)N(CCc2ccccc2)C1 (stereo not drawn) | 0 | 6 | 2 | 2 | 1 | 10
O=C(COc1ccccc1CNCc1ccccc1)Nc1ccccc1 | -2 | 6 | 0 | 2 | 3 | 11*
O=C1Nc2ccccc2/C1=N\N=C\c1ccc(O)c(O)c1 | -1 | 19 | 3 | 4.5* | 0 | 0
O=C(NCCc1cccc(Cl)c1)c1ccc(Cl)c([N+](=O)[O-])c1 | -2 | 2 | 0 | 0 | 0 | 4
Cc1cc(CC(C)C)n(-c2nc3ccccc3c(=O)n2OCC(=O)N(C)C)n1 | -1 | 15 | -1 | 0 | 0 | -3
COc1cc(OC)c(OC)cc1/C=N/Nc1nc2ccccc2[nH]1 | -1 | 54* | -3 | -2 | -1 | -4
CC1CCc2sc(C(=O)NN=C3CCCC3)cc2C1 (stereo not drawn) | -1 | x | 2 | 2 | -1 | 2
Cc1oc2ccc(O)cc2c1C(=O)c1ccc(Br)cc1 | -1 | -2 | -1 | 1 | 0 | 1
COc1cc(C(O)c2nc(-c3cccc4cccnc34)cs2)ccc1F (stereo not drawn) | -2 | x | -1 | x | 0 | -2
O=C(N/N=C1\CCCCc2ccccc21)c1ccccn1 | 1 | 2 | 1 | 1 | 3 | 12*
COC(=O)CNC(=O)CCc1nnc(C2(c3ccc(Cl)cc3)CCC2)o1 | -1 | 1 | 2 | 4.4* | 1 | 2
Cc1ccc(C(=O)N[C@H](C(=O)N2CCN(c3ccccc3F)CC2)C(C)C)cc1 | -1 | 1 | 1 | 0 | 0 | -2
CCc1cccc(NC(=O)Cn2ncn3c(cc4ccccc43)c2=O)c1 | 0 | 5 | 6.4* | 0 | -1 | 1
CCCSc1ccc2nc(NC(=O)OC)[nH]c2c1 | 0 | 54* | 3 | 1 | 3 | 6
CSc1ccc(C2c3[nH]c4ccccc4c3CCN2C(=O)c2cc(C)n(C)n2)cc1 (stereo not drawn) | x | 49* | x | x | x | x
SMILES | ssDAF-12 act | AHR activator | hcDAF-12 act | DAX1 inh-1 | DAX1 inh-2 | hgDAF12 agonist
COc1ccc(N(CC(=O)Nc2ccc(C(C)C)cc2)S(=O)(=O)c2c(C)noc2C)cc1 | 0 | 6 | 1 | 0 | 0 | 0
Clc1cccc(N=NN2CCOCC2)c1Cl | 1.7* | 16 | 1 | 0 | 0 | 4
O=C(CSc1ccccc1)Nc1ccc(N2CCOCC2)c(F)c1 | 0 | 9 | 1 | 2 | 4.4* | 5
COc1ccccc1NC(=O)c1oc2ccc(C)cc2c1C | 0 | 60* | 4 | 1 | 0 | 6
O=C1CC2(CCN(C(=O)c3ccccc3[N+](=O)[O-])CC2)Oc2ccccc21 | -1 | 1 | 0 | 1 | 0 | 1
Fc1c(F)c(F)c(N/N=C/c2c[nH]c3ccccc23)c(F)c1F | -1 | 34 | 6.3* | 0 | 0 | -2
